For 1 compound, outcome results are on record in PubChem BioAssay AID1039 (National Center for Advancing Translational Sciences (NCATS), 2008).

The nature of this test: Normal 2 Cell Viability Secondary Assay for qHTS Assay for Epigenetic Modulators. As to conditions: Normal 2 bronchial epithelial viability, MTS, 4 days. An excerpt: NIH Molecular Libraries Screening Centers Network [MLSCN] NIH Chemical Genomics Center [NCGC] MLSCN Grant: 1 X01 MH079860-01 Assay Provider: Elisabeth D. Martinez, University of Texas SW Medical Center NCGC Assay Overview: This secondary assay characterizes selected actives identified in the qHTS of the Locus Derepression (LDR) assay (PubChem AID 597). The LDR assay detects the derepression of a GFP reporter that is stably integrated in a region of the genome of murine c127i mammary cells that is presumably silenced. Compounds that cause derepression of the locus to express GFP are identified by enumerating GFP positive cells using a laser-scanning microplate cytometer. […] Normal 2 cell viability was measured using Cell Titer 96 AQueous One (Promega), an assay which detects the ability of metabolically active cells to reduce a tetrazolium salt substrate (MTS), into a soluble formazan product that can be measured by colorimetry.
NCGC Assay Protocol Summary Normal 2 cells were plated in 96-well flat bottom tissue culture dishes (Corning) and grown overnight at 37 C and 5% CO2, then treated with compounds, incubated 4 days, and assayed for viability using the Cell Titer 96 AQueous One kit (Promega) according to the manufacturer's protocol. Absorbance at 490 nm and 650 nm (reference) was measured by a Spectra Max (Molecular Devices). […]
A general note: In qHTS, concentration-response curves come from the screen itself.

Each structure is given as a SMILES string. Active and inactive are the calls of the source. Calls follow the shape of the full dose curve.

As to `CN1CSC(=S)N(C)C1`, the call was inactive.
